Data as given in PubChem BioAssay AID1159580 (chemical genetic matrix, 2015).
Values joined by “and” are separate entries in the source; they are usually repeats but may differ in a detail not shown here. Equal values may be shown once. Screen size: about 5,500 compounds; about 2,000 (36%) were called active. About 18% were inconclusive and are not listed. Cut-off read from the data, not from the text of the source: active = normalized growth mostly below about 0.91 (no sharp cut-off); inconclusive = no clear call, values can overlap the other calls; inactive = mostly above about 0.92. Some of the results follow.

Experiment: chemical genetic growth profiling, strain panel (AID 1159580);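 note: tested at 20 µM; growth read once vehicle control cultures reached saturation at 30 °C; 1 = growth at the plate median or of vehicle wells; lower values mean less growth of the strain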
Conditions: S. cerevisiae deletion strains, growth OD

Measured: normalized growth

Oc1cccc(O)c1
inactive: locus YAL013W, strain DEP1, active compounds read low 1.01 | locus YAL021C, strain ccr4, active compounds read low 0.951 | locus YAL026C, strain drs2, active compounds read low 0.966 | locus YAL030W, strain snc1, active compounds read low 0.981 | locus YBL061C, strain skt5, active compounds read low 0.981 | locus YBR009C, strain hhf1, active compounds read low 0.981 | locus YBR021W, strain FUR4, active compounds read low 1.02 | locus YBR023C, strain chs3, active compounds read low 0.975 | locus YBR171W, strain sec66, active compounds read low 0.983 | locus YBR229C, strain ROT2, active compounds read low 1.01 | locus YBR231C, strain swc5, active compounds read low 0.99 | locus YBR279W, strain paf1, active compounds read low 1 | locus YCL011C, strain gbp2, active compounds read low 0.938 | locus YCL016C, strain dcc1, active compounds read low 0.956 | locus YCL029C, strain bik1, active compounds read low 0.987 | locus YCL061C, strain MRC1, active compounds read low 0.95 | locus YCL069W, strain vba3, active compounds read low 0.978 | locus YCR088W, strain abp1, active compounds read low 0.981 | locus YDL005C, strain med2, active compounds read low 0.977 | locus YDL035C, strain GPR1, active compounds read low 1.01 | locus YDL040C, strain nat1, active compounds read low 0.99 | locus YDL074C, strain BRE1, active compounds read low 1.01 | locus YDL101C, strain DUN1, active compounds read low 1 | locus YDL134C, strain PPH21, active compounds read low 0.999 | locus YDL185W, strain tfp1, active compounds read low 0.974 | locus YDL192W, strain arf1, active compounds read low 0.987 | locus YDR001C, strain nth1, active compounds read low 0.957 | locus YDR069C, strain doa4, active compounds read low 0.976 | locus YDR101C, strain arx1, active compounds read low 0.981 | locus YDR137W, strain rgp1, active compounds read low 0.942 | locus YDR150W, strain NUM1, active compounds read low 1.01 | locus YDR159W, strain sac3, active compounds read low 0.953 | locus YDR162C, strain NBP2, active compounds read low 1 | locus YDR195W, strain ref2 0.993 | locus YDR297W, strain sur2, active compounds read low 0.989 | locus YDR318W, strain mcm21, active compounds read low 0.985 | locus YDR334W, strain swr1, active compounds read low 0.969 | locus YDR335W, strain msn5, active compounds read low 0.983 | locus YDR388W, active compounds read low 0.986 | locus YDR392W, strain spt3, active compounds read low 0.872 | locus YDR502C, strain sam2, active compounds read low 0.984 | locus YEL003W, strain gim4, active compounds read low 0.985 | locus YEL037C, strain rad23, active compounds read low 0.977 | locus YEL061C, strain CIN8 (second series), active compounds read low 0.972 | locus YEL061C, strain CIN8, active compounds read low 1 | locus YER015W, strain faa2, active compounds read low 0.981 | locus YER016W, strain bim1, active compounds read low 0.982 | locus YER110C, active compounds read low 0.984 | locus YER111C, strain swi4, active compounds read low 0.981 | locus YER155C, strain BEM2 (second series), active compounds read low 0.973 | locus YER155C, strain BEM2, active compounds read low 1 | locus YER167W, strain BCK2, active compounds read low 1.01 | locus YFR010W, strain ubp6, active compounds read low 0.966 | locus YGL078C, strain dbp3, active compounds read low 0.987 | locus YGL086W, strain mad1, active compounds read low 0.994 | locus YGL167C, strain pmr1, active compounds read low 0.984 | locus YGL173C, strain kem1, active compounds read low 0.996 | locus YGL227W, strain vid30, active compounds read low 0.981 | locus YGL240W, strain doc1, active compounds read low 1.01 | locus YGL248W, strain PDE1, active compounds read low 1.01 | locus YGL253W, strain hxk2, active compounds read low 0.962 | locus YGR135W, strain pre9, active compounds read low 0.986 | locus YGR252W, strain gcn5, active compounds read low 0.974 | locus YHR013C, strain ard1, active compounds read low 0.947 | locus YHR027C, strain rpn1, active compounds read low 0.985 | locus YHR030C, strain SLT2, active compounds read low 1.01 and 1.03 | locus YHR079C, strain IRE1 (second series), active compounds read low 0.987 | locus YHR079C, strain IRE1, active compounds read low 1.05 | locus YHR094C, strain hxt1, active compounds read low 0.993 | locus YHR129C, strain ARP1, active compounds read low 1.02 | locus YHR142W, strain chs7, active compounds read low 0.954 | locus YHR200W, strain rpn10, active compounds read low 0.987 | locus YIL066C, strain RNR3, active compounds read low 0.999 | locus YIL073C, strain SPO22, active compounds read low 0.993 | locus YIL125W, strain kgd1, active compounds read low 0.986 | locus YIR030C, strain dcg1, active compounds read low 0.991 | locus YJL092W, strain hpr5, active compounds read low 0.963 | locus YJL095W, strain BCK1 (second series), active compounds read low 0.987 | locus YJL095W, strain BCK1, active compounds read low 1.02 and 0.997 | locus YJL115W, strain asf1, active compounds read low 0.978 | locus YJL129C, strain trk1, active compounds read low 0.974 | locus YJL134W, strain LCB3, active compounds read low 1.01 | locus YJL154C, strain vps35, active compounds read low 0.977 | locus YJL164C, strain tpk1, active compounds read low 0.947 | locus YJL166W, strain qcr8, active compounds read low 1 | locus YJL168C, strain set2, active compounds read low 0.988 | locus YJL187C, strain SWE1 (second series), active compounds read low 1.01 | locus YJL187C, strain SWE1, active compounds read low 0.989 | locus YJR043C, strain POL32, active compounds read low 1.01
